# For some assays here: Measured potencies and affinities stand elsewhere.
# How the values were obtained:
# Parameters in all cases: scale not given: direction of the effect not stated beside the values
# [1] = target: Protein translocase subunit SecA (Escherichia coli (strain K12)) (UniProt P10408); assay: Assay to Identify E. coli SecA ATPase Inhibitors; format: functional; settings: 30 µM
# [2] = target: T1, Ubiquitin-activating enzyme e1, putative (Leishmania donovani (strain BPK282A1)) (UniProt E9BSI1); assay: Leishmania donovani Ubiquitin Activating Enzyme (LdE1); format: functional; settings: 30 µM
# T1 sequence (whole entry): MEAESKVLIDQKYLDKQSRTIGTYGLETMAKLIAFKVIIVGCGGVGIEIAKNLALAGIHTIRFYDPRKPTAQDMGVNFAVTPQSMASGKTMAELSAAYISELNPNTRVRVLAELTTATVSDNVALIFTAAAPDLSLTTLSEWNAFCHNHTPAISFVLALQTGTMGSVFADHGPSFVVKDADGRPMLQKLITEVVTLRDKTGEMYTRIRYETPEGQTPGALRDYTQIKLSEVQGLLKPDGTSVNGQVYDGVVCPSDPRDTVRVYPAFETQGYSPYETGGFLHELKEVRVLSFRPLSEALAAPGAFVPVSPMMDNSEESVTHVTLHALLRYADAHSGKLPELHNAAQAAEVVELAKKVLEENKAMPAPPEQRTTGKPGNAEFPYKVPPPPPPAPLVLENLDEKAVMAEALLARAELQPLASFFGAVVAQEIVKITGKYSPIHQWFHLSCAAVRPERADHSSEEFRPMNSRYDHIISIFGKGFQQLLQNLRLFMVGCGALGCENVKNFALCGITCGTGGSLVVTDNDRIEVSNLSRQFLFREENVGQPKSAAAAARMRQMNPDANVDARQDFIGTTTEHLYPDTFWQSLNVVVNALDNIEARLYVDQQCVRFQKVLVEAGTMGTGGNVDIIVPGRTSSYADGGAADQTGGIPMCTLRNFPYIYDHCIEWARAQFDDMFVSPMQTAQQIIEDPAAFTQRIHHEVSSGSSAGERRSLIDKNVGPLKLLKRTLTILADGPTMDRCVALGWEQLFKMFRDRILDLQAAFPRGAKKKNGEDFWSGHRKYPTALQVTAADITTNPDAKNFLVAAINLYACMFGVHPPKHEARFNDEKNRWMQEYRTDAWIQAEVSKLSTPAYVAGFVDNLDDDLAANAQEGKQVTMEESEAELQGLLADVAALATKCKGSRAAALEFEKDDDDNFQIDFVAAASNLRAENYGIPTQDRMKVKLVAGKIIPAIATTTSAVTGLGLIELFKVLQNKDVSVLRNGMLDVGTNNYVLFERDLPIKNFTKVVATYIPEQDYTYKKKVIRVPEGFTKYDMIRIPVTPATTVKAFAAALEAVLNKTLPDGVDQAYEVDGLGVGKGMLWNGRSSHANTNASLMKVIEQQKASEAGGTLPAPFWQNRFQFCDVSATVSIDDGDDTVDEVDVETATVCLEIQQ
# [3] = target: AMP-activated protein kinase, AMPK (Homo sapiens) (UniProt P54646+O43741+P54619+Q9UGJ0+Q9Y478+Q13131+Q9UGI9); assay: AMP-dependent Kinase enzyme assay. An in vitro enzyme assay that detects ADP turnover that is directly proportional to AMPK activity. This uses naive AMPK that is activated during the assay with MK-8722; format: functional; settings: 30 µM
# [4] = target: Sialic acid-binding Ig-like lectin 9 (Homo sapiens) (UniProt Q9Y336); assay: Hs-Siglec9 ALPHAscreen SOP 20170721; settings: 10 µM
# Trypanosoma cruzi = assay: Trypanosoma cruzi phosphomannomutase and mannose-1-phosphate guanylyltransferase assay; format: functional; settings: 10 µM
# [5] = target: T2, Arginase-2, mitochondrial (Homo sapiens) (UniProt P78540); assay: in vitro enzyme assay to detect the production of urea directly proportional to the activity of Arginase II; format: functional; settings: 33.3 µM; also: in the data most compounds retested in dose-response had high values
# T2 sequence (whole entry): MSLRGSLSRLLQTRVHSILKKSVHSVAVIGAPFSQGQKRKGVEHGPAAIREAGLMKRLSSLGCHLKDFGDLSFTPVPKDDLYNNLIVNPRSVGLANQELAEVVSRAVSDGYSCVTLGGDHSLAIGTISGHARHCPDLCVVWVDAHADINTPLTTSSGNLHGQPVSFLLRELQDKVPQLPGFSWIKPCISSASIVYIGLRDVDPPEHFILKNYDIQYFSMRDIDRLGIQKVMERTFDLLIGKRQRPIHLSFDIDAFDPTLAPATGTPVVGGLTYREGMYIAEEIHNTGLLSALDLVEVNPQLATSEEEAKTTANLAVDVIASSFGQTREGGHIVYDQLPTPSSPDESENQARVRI
# [6] = target: T3, Proteasome subunit beta (Trypanosoma cruzi) (UniProt O96673); assay: Trypanosoma cruzi proteasome chymotrypsin-like activity (TcProtChymo) assay.; also: in the data most compounds retested in dose-response had high values; format: functional; settings: 9.37 µM
# T3 sequence (whole entry): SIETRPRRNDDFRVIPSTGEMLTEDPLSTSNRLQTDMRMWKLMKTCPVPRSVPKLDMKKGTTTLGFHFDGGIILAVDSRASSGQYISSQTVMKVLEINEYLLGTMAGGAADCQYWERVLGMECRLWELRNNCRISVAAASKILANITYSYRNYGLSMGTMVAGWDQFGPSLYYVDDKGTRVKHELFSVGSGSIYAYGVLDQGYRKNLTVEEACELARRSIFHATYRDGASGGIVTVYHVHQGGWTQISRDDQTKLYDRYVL
# Homo sapiens = organism: Homo sapiens; assay: To identify inhibition of the IFN signalling (Jak-Stat) pathway via expression of an eGFP reporter gene under the control of an IFN-stimulated response element (ISRE) containing MxA promoter.; format: functional; settings: 30 µM
# [7] = target: T4, Tyrosyl-tRNA synthetase, putative (Trypanosoma cruzi (strain CL Brener)) (UniProt Q4DSP6); assay: Trypanosoma cruzi tyrosyl tRNA synthetase (TcYRS) _High Tyrosine SOP; format: functional; settings: 30 µM; also: in the data most compounds retested in dose-response had high values
# T4 sequence (whole entry): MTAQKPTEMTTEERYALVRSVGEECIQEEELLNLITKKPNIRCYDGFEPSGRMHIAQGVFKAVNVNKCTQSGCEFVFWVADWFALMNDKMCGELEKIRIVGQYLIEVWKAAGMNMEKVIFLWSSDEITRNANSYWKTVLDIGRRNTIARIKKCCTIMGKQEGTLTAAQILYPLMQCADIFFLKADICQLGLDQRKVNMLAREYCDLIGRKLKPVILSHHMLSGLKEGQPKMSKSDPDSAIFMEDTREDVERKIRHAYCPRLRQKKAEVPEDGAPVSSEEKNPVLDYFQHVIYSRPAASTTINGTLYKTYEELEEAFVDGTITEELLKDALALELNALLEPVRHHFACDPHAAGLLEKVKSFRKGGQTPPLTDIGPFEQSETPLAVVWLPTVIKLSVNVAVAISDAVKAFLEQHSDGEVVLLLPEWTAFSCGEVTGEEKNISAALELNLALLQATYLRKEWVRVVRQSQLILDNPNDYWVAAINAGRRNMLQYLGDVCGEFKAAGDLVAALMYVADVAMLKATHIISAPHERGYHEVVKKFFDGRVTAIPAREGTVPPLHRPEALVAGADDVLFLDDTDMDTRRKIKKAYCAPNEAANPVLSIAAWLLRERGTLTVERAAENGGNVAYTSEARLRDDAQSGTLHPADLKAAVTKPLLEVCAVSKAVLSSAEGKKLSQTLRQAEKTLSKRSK
# [8] = target: T4, Tyrosyl-tRNA synthetase, putative (Trypanosoma cruzi (strain CL Brener)); assay: Trypanosoma cruzi tyrosyl tRNA synthetase (TcYRS) SOP; format: functional; settings: 30 µM
# [9] = target: Chromo domain-containing protein 1 (Saccharomyces cerevisiae (strain ATCC 204508 / S288c) (Baker's yeast)) (UniProt P32657); assay: ScCHD-1 Enzyme Inhibition Assay; format: functional; settings: 30 µM; also: in the data most compounds retested in dose-response had high values
# Sequence of Chromo domain-containing protein 1 (Saccharomyces cerevisiae (strain ATCC 204508 / S288c) (Baker's yeast)) (P32657 whole entry, the tested form may be a part): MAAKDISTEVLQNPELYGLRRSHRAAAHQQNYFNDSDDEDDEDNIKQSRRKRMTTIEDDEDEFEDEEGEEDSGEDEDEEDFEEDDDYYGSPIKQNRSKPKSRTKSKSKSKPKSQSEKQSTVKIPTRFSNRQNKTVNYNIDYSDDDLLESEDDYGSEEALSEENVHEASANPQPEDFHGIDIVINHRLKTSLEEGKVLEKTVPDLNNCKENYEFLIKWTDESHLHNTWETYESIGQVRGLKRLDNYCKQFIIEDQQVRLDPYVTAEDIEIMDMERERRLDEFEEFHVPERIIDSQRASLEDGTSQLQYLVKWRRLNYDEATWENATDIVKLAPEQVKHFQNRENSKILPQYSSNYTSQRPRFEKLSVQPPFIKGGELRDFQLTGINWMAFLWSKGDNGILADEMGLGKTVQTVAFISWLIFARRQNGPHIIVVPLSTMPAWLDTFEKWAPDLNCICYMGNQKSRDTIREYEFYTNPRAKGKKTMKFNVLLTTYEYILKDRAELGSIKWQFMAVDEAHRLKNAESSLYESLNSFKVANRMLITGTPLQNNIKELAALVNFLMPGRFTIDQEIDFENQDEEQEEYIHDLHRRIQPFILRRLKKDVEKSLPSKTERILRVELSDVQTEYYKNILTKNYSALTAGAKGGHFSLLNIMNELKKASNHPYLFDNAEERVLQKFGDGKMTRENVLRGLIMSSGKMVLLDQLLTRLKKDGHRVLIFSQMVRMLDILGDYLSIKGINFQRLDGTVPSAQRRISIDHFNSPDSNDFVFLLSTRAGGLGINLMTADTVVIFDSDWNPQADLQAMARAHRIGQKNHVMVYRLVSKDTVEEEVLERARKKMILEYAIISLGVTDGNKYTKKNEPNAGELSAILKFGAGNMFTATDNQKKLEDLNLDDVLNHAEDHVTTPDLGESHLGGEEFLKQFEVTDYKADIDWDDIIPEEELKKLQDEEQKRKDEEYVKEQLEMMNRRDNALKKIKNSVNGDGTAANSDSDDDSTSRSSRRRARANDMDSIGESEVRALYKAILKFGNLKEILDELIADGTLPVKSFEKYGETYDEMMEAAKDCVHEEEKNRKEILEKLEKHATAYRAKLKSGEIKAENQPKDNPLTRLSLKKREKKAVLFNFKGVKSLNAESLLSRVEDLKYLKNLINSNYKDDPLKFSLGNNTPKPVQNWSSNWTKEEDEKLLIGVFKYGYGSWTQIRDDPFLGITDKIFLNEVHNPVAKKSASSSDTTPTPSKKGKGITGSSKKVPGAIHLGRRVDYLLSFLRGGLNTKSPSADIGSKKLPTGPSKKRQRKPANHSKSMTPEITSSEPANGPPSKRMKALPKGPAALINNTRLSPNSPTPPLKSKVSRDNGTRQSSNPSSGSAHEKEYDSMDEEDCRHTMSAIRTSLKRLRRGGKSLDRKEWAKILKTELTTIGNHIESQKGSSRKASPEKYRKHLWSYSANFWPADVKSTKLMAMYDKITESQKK
# Sequence of Sialic acid-binding Ig-like lectin 9 (Homo sapiens) (Q9Y336 whole entry): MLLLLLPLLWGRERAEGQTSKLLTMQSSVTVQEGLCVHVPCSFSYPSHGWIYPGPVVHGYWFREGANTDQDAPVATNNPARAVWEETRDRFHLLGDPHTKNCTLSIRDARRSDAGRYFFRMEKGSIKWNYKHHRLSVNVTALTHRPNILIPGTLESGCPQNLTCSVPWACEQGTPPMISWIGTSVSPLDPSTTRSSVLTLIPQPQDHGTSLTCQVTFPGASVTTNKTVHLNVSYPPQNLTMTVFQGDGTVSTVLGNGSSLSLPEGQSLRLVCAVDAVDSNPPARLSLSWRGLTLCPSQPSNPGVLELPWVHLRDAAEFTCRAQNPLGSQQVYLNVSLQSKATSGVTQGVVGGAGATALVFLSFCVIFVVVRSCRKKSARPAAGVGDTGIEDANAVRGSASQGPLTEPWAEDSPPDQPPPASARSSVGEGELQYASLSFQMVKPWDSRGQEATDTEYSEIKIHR
# Sequence of Protein translocase subunit SecA (Escherichia coli (strain K12)) (P10408 whole entry): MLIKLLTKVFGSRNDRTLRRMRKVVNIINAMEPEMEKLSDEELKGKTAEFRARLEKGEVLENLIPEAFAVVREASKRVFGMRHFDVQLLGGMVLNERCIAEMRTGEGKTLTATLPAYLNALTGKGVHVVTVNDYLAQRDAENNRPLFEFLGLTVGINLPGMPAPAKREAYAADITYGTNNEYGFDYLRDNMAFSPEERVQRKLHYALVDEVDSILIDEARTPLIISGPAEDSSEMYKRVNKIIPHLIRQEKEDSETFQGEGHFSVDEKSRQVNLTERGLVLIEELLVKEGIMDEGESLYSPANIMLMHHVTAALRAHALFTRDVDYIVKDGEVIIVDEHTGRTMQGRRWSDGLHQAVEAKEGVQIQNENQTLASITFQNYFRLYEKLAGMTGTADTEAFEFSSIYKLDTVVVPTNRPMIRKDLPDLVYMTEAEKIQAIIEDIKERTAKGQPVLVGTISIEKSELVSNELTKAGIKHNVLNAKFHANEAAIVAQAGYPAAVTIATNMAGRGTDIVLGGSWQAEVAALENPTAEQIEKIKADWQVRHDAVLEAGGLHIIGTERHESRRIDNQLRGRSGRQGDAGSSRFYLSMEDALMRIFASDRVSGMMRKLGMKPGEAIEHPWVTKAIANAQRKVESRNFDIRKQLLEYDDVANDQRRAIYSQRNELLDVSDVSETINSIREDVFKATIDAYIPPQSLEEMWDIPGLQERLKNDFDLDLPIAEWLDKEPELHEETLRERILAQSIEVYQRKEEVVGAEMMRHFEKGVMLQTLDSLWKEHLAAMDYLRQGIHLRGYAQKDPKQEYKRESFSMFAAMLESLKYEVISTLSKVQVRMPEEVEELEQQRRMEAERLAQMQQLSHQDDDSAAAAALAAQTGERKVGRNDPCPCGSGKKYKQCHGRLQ
SMILES,Percent Effect [1] [%],Percent Effect [2] [%],Percent Effect [3] [%],Percent Effect [4] [%],Percent Effect (Trypanosoma cruzi) [%],Percent Effect [5] [%],Percent Effect [6] [%],Percent Effect (Homo sapiens) [%],Percent Effect [7] [%],Percent Effect [8] [%],Percent Effect [9] [%]
O=C(c1ccc(Cl)cc1)N1CCCn2nnc(Cn3cccn3)c2C1,-2.51,16.2,3.45,15.3,4.2,8.19,16.6,8.78,5.38,16.1,-7.62
O=C(NCc1ccccc1F)N1CCC(C2OCCO2)CC1,-3.95,7.89,-0.484,-1.41,-5.94,-5.92,7.19,-6.9,4.25,7.79,-3.04
CC(C)(C)C(=O)N1CCCC1c1nc(O)cc(-c2ccccn2)n1 (configuration not stated),-5.78,25.7,5.44,16.5,3.36,-1.62,11.9,7.83,5.38,24.7,-13.5
O=C1CC2(CCN(CC3CCOC3)CC2)CN1Cc1cc(F)cc(F)c1 (configuration not stated),-5.41,12.5,-5.76,26.3,4.37,16.3,9.65,-12.9,2.1,10.3,-4.1
COC1CCN(C(=O)c2c(Cl)c3ccccc3n2C)CC1,-5.47,5.33,0.805,8.11,3.41,5.21,16.2,-7.49,3.83,11.1,-5
CCc1nnsc1C(=O)N1CCCN(Cc2nccn2C)CC1,-2.29,-96.1,4.85,9.93,3.04,0.632,2.18,3.59,1.91,-2.35,-8.53
Cc1nnc2n1CCN(C(=O)c1cc(Cl)c(Cl)n1C)C2,-1.98,5.26,-1.75,6.76,2.63,-1.53,0.501,-1.85,-1.47,7.32,-1.57
O=C(N1CCOCC1)N1CCc2ncnc(NC3CC3)c2CC1,-0.799,0,6.99,-5.96,-7.81,6.67,19.2,19.9,0.99,6.1,0.83
Cn1c(Nc2cn[nH]c2)c(C#N)c(=O)n(C)c1=O,-7.22,5.41,-1.11,-6.81,-8.31,-1.74,14.3,-8.26,-3.23,1.24,-4.94
CCS(=O)(=O)N1CCC(c2nc3ccc(-c4ccccc4)cn3n2)CC1,-0.159,-2.74,-1.18,0.509,5.75,0.399,10,-3.81,-24,8.64,2.57
CC(C)COC(C)C(=O)N1CCN(S(C)(=O)=O)CC1 (configuration not stated),-3.12,8.22,-1.38,2.29,3.53,1.36,8.34,-1.94,4.3,20,-4.42
CC(C)Oc1cc(N2C[C@@H](C)O[C@@H](C)C2)nc(N)n1,-1.28,8.11,-16.9,-0.905,0,-17.1,12.8,3.78,10.1,12.2,-1.35
CCc1n[nH]c(C2CN(C(=O)c3cnns3)CCO2)n1 (configuration not stated),-3.59,0,2.14,-2.18,-4.63,-19,2.7,15.6,1.48,-3.8,-1.39
CN1CCN(Cc2nnc(C3CCN(CC4CC4)CC3)n2C)CC1,0.271,8.22,4.92,1.71,3.13,7.27,13.3,22.3,8.6,17.5,-3.38
CN(C)C[C@H]1OC[C@@H]2CCN(C(=O)c3ccco3)C[C@@H]21,-8.17,-2.7,-0.601,-7.74,-3.23,0.248,-0.0858,11.6,1.07,3.7,0.795
CCC(=O)N1CCc2[nH]cnc2C12CCN(C(=O)c1snnc1C)CC2,-0.279,5.33,-6.44,8.1,0.876,10.9,13.8,23.3,0.546,13.6,-1.51
CCN(CC1CN(Cc2ncc[nH]2)CCO1)c1cccnn1 (configuration not stated),-4.66,8,-8.56,6.93,1.46,5.21,16.2,6.04,4.92,8.64,-4.63
O=C(c1ccncc1F)N1CCc2ncnc(-c3ccncc3)c2CC1,-6.29,5.41,-2.05,-1.21,-5.38,-0.955,10.7,14,1.08,7.69,0.761
CCc1nc(C(=O)N2CCCC2)nn1-c1ccccc1Cl,-7.61,10.5,-8.39,16.4,4.95,2.16,2.62,4.97,7.39,18.5,-7.11
CC(C(=O)N1CCN(c2cnccn2)CC1)n1cncn1 (configuration not stated),-0.0716,1.27,4.88,1.64,-4,7.53,8.23,11.1,3.12,10.1,-8.39
CN(CC(=O)N1CCCC1c1cnn(C)c1)c1ccc(Cl)cn1 (configuration not stated),-8.15,7.89,-2.82,-3.87,-7.56,2.52,7.19,6.79,2.46,6.17,0.471
Cc1ccc(N2CCCC(N(C)Cc3cc(C)no3)C2)nn1 (configuration not stated),-0.747,5.33,-6.3,43.3,5.55,23.4,19.9,0.899,6.01,11.1,-17.3

# From ChEMBL document CHEMBL3988442, “University of Dundee, Small-Polar-MMV Screening Library” (2021)
